# Laboratory results taken from the supplement of paper PMC6555819.
# How the values were obtained:
# Test in all cases: PBM binding z-score (relative to random genomic background probes); higher = stronger binding; sequences stand for … in GC…GCGATTGACAGCGTAGAATGAAGG
# [1] = system: RARb homodimer (NR concentration 270 nM)
# Method in brief: (§1)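 Random background probes are the reference for binding z-scores. These scores derive from regression-normalized fluorescence on custom Agilent 4×180K protein-binding microarrays incubated 1 h with ligand-free nuclear receptor dimers. Binding was detected with antibodies against each partner (one per run).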
# [2] = system: RARg:RXRa (NR concentration 270 nM, RXRa partner concentration 90 nM)
# Method in brief: as §1
# [3] = system: RARg homodimer (NR concentration 270 nM)
# Method in brief: as §1
# [4] = system: RXRa DBDmut IVT, anti-RXR (DBD mutation: RXRa K156A/R161A, NR concentration 90 nM)
# Method in brief: as §1
# [5] = system: RXRa homodimer (NR concentration 180 nM)
# Method in brief: as §1
# [6] = system: THRa:RXRa (NR concentration 90 nM, RXRa partner concentration 90 nM)
# Method in brief: as §1
# [7] = system: THRa homodimer (NR concentration 90 nM)
# Method in brief: as §1
# [8] = system: VDR homodimer (NR concentration 270 nM)
# Method in brief: as §1
Sequence,PBM binding z-score [1],PBM binding z-score [2],PBM binding z-score [3],PBM binding z-score [4],PBM binding z-score [5],PBM binding z-score [6],PBM binding z-score [7],PBM binding z-score [8]
TAGCCTAGGTCATGGGGGCCAGTATAGTGTCGGC,3.76,4.91,4.98,0.677,3.54,3.64,2.29,1.94
CGTCTAAGTTCAACTAAGGTAACGTAAAGCACGC,3.13,4.18,4.79,4.84,3.54,4.95,2.6,4.24
ACAGACAGGTGATGAAGGTAACCCAGGCTATCAT,0.672,0.398,0.392,-0.925,0.473,0.892,0.124,-0.253
AGTCAAAGTTCACTAGGTAACGGAAGATTCAGCT,3.81,5.03,5.67,4.26,3.89,2.04,0.215,3.71
GCAACTGGGGCATCAGCAGGTTACCATAACTTAA,0.793,0.74,0.473,0.26,0.318,1.04,0.19,-0.0433
CCAAGTAGGTTATGGGGCATTCAGGCAACGGTGA,0.93,0.634,0.608,0.0857,0.733,0.508,-0.0137,0.318
TAGCCTAGGTCATTCAGAGGCCAGTATAGAAAGC,3.33,5.8,4.01,1.57,2.87,3.14,0.653,1.14
CGAACTAGGTCATTGACAGGACAGGGAATAGTAA,2.89,4.58,4.36,2.18,2.59,2.99,1.01,1.02
ATATGTAGGTTGCATCCGGGTCATTCAGGCTATG,2.16,2.04,1.12,0.735,2.28,3.03,1.96,2.66
CTACCAAGGTGAACAAGGTCGTTGGTTACTATTC,2.16,1.79,1.29,1.28,1.87,3.19,1.81,3.03
CATACAGGGTCAGCTAGGCCAGAATAGGGACGGC,3.37,4.33,4.34,1.53,4.26,3.04,1.13,0.805
ATCTCTAGGTAAAAGGTCAGTGAATCCCGAGGAT,4.43,4.54,4.74,0.227,4.83,3.34,0.855,0.867
ACGGACAGGTGATGAAGGTAACTCAGGCTATCAT,0.711,0.496,0.813,0.19,0.31,1.02,0.438,0.327
ATCACTAGGTAAAGATAGTTCAGTGAATGCAAAT,0.839,0.649,0.795,-0.617,0.325,0.492,0.0795,0.49
ACCTACGGGTCAACGAGGTTATAGCACGCGTATA,3.18,5.47,4.95,2.06,5.89,3.88,0.718,3.51
ATCTCTAGGTAACCAAGTACAGTGAATGCCGAAC,0.221,0.424,0.577,0.152,0.115,0.827,0.385,0.365
ATCGAAAGGTCGAAGGTGATTATACCCACCCGAA,2.14,4.11,3.87,0.956,4.77,1.97,0.193,0.477
AGAACGAGGTTATACGTAGATCAGGGAAGAAAGT,0.438,1.69,1.07,1.54,2.02,1.41,0.179,0.807
ACTAGTTGGTCAGCTCAGGTCACACACAATTCGG,3.56,2.3,2.88,0.763,1.93,4.66,4.32,1.46

Sequence,PBM binding z-score [1],PBM binding z-score [2],PBM binding z-score [3],PBM binding z-score [4],PBM binding z-score [5],PBM binding z-score [6],PBM binding z-score [7],PBM binding z-score [8]
TCTTGTAGATCAATAGAGGTAAAGAAAGTGCGCT,-0.162,0.0817,0.0168,0.436,0.364,1.9,-0.539,-0.6
CGTCCAATGTCATAGGAGGTCAGTGAAGACAGAT,3.62,3,3.4,0.694,2.17,4.28,0.745,1.64
GCTGCTAGGTCAACTGATGGTCAGATAAAGCTCG,3.52,5.33,5.41,1.79,3.01,2.9,1.07,0.346
CGAACTAGGTCAGAACAGGACAGCGAAGGATGAT,2.08,2.39,3.18,0.432,1.39,3.82,0.236,-0.0467
CCTGGGAGGACAACAGGAGGTCAGAGCTGCCAGA,3.72,3.71,3.6,-0.219,2.29,3.05,1.32,1.37
GATACAGGGTCCAGGCCAGAGTACGCGTATTGAT,0.265,0.144,0.255,-0.135,0.291,-0.105,-0.0572,0.607
AGAATGAGGTTCTACGTAGATCAGGGAAGAAAGT,-0.327,-0.12,0.0722,0.025,-0.0793,-0.0436,-0.709,-0.322
ATCTCTAGGTAAAGATAGTTCAGTGACTGCAAAT,1.33,0.534,0.542,0.648,-0.00287,0.905,0.426,0.571
TCGAGTAGGTTACCAATGGCGCATTCAGCTTTCT,0.00418,0.036,0.0712,0.461,0.351,-0.246,-0.453,-0.613
TCATATAGGTAAGAGGTGAAAGTCGGTGTGGTAA,1.34,1.19,0.66,1.84,1.99,1.69,0.894,0.13
ATATGTAGGTTAGATCCGGGTCATTCAGGCTATG,2.63,3.21,1.63,0.691,2.65,3.63,2.08,1.71
CCTAGCAGCCCAATCTGGGTCACTCAAGGCTTGA,1.77,0.615,0.301,-0.241,0.56,2.28,0.424,-0.324
ACTATTAATTGACTTAGGGCAACCGATACGACGC,1,0.766,0.814,0.828,0.409,0.884,1.15,1.24
GGAACGAGGACAAAGTTGATAGCATCTGTCGACG,0.33,0.769,1.2,1.23,0.361,2.36,0.861,0.141
ATATGTAGGTTACATCCGGGTCATTCACGCTATG,2.82,4,2.31,1.39,3.38,3.86,2.6,3.12
GCTTGTAGATCAAGGTTAAGACAGACTAAGCTAA,0.562,0.461,0.497,-0.0408,0.989,1.27,-0.0509,0.0668
ACTCGGAGGACAAAGCTCAGAGCTACGCCAGTGA,-0.345,0.103,0.826,0.394,-0.292,0.233,-0.675,-0.243
CTAGACAGGTGAAAGGTAACTCAGTCTGGTACGC,0.55,1.36,0.619,-0.39,2.23,0.865,-0.398,-0.464
